{
  "source": "PubChem BioAssay (NCI)",
  "note": "This is part of a sample that, as a whole, favours compounds with a hit. Of some 83,000 tested, about 20% had one in any assay.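 Results are percent growth after 48 hours of single-concentration exposure. 100 means growth as in untreated cells, lower positive values show inhibition; negative values down to -100 show cell death.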 Active and inactive are the calls of the source. The calls were made as follows: active = growth percent below 10; inactive = the rest.",
  "data": [
    {"test_system": "SK-OV-3 ovarian", "assay": "NCI-60 one-dose screen, 48 h (100 = growth as untreated, 0 = no growth, -100 = all killed)", "details": "10 µM", "values": [
      {"smiles": "CC[C@]12C=CCN3CC[C@@]4(c5ccc(OC)cc5N(C)[C@H]4[C@@](O)(C(=O)OC)[C@@H]1OC(=O)CCCC[P+](c1ccc(OC)cc1)(c1ccc(OC)cc1)c1ccc(OC)cc1)[C@@H]32", "growth": "-82.5% (active)"},
      {"smiles": "CC1=C(CCC=NNC(N)=O)C2=C(C)C3(CC3)[C@@](C)(O)C(=O)C2=C1", "growth": "-72.1% (active)"},
      {"smiles": "CC[C@@]12CC(C(=O)OC)=C3Nc4cc5c(cc4[C@@]34CCN(C[C@H]3O[C@H]31)[C@@H]24)[C@@H]1[C@H](O5)[C@@H](O)[C@@]2(CC)CC(C(=O)OC)=C3Nc4cc(OC)ccc4[C@@]34CCN1[C@@H]24", "growth": "14.4% (inactive)"},
      {"smiles": "CCOP(=O)(CC(F)(F)C(F)(F)F)OCC", "growth": "111% (inactive)"},
      {"smiles": "CC1=C2C(=C[C@@](C)(COP(=O)(Oc3ccccc3)Oc3ccccc3)[C@@H]2O)C(=O)[C@@](C)(O)C12CC2", "growth": "-79.5% (active)"},
      {"smiles": "CC(=O)Oc1ccccc1C(=O)NC([Se])=NC1CCCCC1", "growth": "-41.7% (active)"},
      {"smiles": "C[C@H]1[C@H](OC(=O)CCC(=O)N(CCCc2cn(-c3ccc(CN4CCOCC4)cc3)nn2)CCNc2ccnc3cc(Cl)ccc23)O[C@@H]2OC3(C)CC[C@H]4[C@H](C)CC[C@@H]1[C@@]24OO3", "growth": "74.2% (inactive)"},
      {"smiles": "O=C(/C=C/c1ccc(Cl)cc1)c1nc2ccccc2n1Cc1ccc(F)cc1", "growth": "78.1% (inactive)"},
      {"smiles": "CC1=C(CCC=O)C2=C(C)C3(CC3)[C@@](C)(O)C(=O)C2=C1", "growth": "-62% (active)"},
      {"smiles": "O=C(NC([Se])=NC1CCCCC1)c1ccc2c(c1)OCO2", "growth": "8.53% (active)"},
      {"smiles": "C[C@H]1[C@H](OC(=O)CCC(=O)N(CCCc2cn(-c3ccc(C#N)cc3)nn2)CCNc2ccnc3cc(Cl)ccc23)O[C@@H]2OC3(C)CC[C@H]4[C@H](C)CC[C@@H]1[C@@]24OO3", "growth": "84.4% (inactive)"},
      {"smiles": "C[C@H]1[C@@H](Oc2ccc(-c3cn(-c4ccnc5cc(Cl)ccc45)nn3)cc2)O[C@@H]2OC3(C)CC[C@H]4[C@H](C)CC[C@@H]1[C@@]24OO3", "growth": "52.3% (inactive)"},
      {"smiles": "COc1ccc(/C=C/C(=O)c2nc3ccccc3n2Cc2ccc(Br)cc2)cc1", "growth": "91.7% (inactive)"},
      {"smiles": "COC(=O)CCn1c(-c2ccc(-n3cc(-c4ccc(O[C@H]5O[C@@H]6OC7(C)CC[C@H]8[C@H](C)CC[C@@H]([C@H]5C)[C@@]68OO7)cc4)nn3)cc2)nc2ccccc21", "growth": "33.1% (inactive)"},
      {"smiles": "C[C@H]1[C@H](OC(=O)CCC(=O)N(CCCc2cn(-c3ccc([N+](=O)[O-])cc3)nn2)CCNc2ccnc3cc(Cl)ccc23)O[C@@H]2OC3(C)CC[C@H]4[C@H](C)CC[C@@H]1[C@@]24OO3", "growth": "98.2% (inactive)"}
    ]},
    {"test_system": "IGROV1 ovarian", "assay": "NCI-60 one-dose screen, 48 h (100 = growth as untreated, 0 = no growth, -100 = all killed)", "details": "10 µM", "values": [
      {"smiles": "O=C(/C=C/c1ccco1)c1nc2ccccc2n1Cc1ccc(Br)cc1", "growth": "31.6% (inactive)"},
      {"smiles": "O=C(/C=C/c1ccco1)c1nc2ccccc2n1Cc1ccc(F)cc1", "growth": "52.5% (inactive)"},
      {"smiles": "COc1cc2cc(C(=O)N3C[C@@H](CCl)c4c3cc(OC(=O)N3CCN(C)[C@@H]5CSSC[C@@H]53)c3ccccc43)[nH]c2c(OC)c1OC", "growth": "7.55% (active)"},
      {"smiles": "C#CC[Se]C(=O)c1ccc2n[se]nc2c1", "growth": "77.7% (inactive)"},
      {"smiles": "O=C(/C=C/c1ccc(Cl)cc1Cl)c1nc2ccccc2n1Cc1ccc(F)cc1", "growth": "47% (inactive)"},
      {"smiles": "O=C(/C=C/c1ccc(Cl)cc1)c1nc2ccccc2n1Cc1ccc(Br)cc1", "growth": "52.4% (inactive)"},
      {"smiles": "CCOP(=O)(OCC)C(NC(C)=O)C(=O)SCCN", "note": "(centres undefined)", "growth": "110% (inactive)"},
      {"smiles": "COc1cc2cc(C(=O)N3C[C@@H](CCl)c4c3cc(OC(=O)N3CCN(C)[C@@H]5CSSC[C@H]53)c3ccccc43)[nH]c2c(OC)c1OC", "growth": "-61% (active)"},
      {"smiles": "COc1ccc2cc([C@H](C)C(=O)[Se]CCC#N)ccc2c1", "growth": "-51.7% (active)"},
      {"smiles": "CC12OOC(C)(OO1)C2CCC(=O)OCCNc1ccnc2cc(Cl)ccc12", "note": "(centres undefined)", "growth": "39.7% (inactive)"},
      {"smiles": "CC(C)N=C([Se])NC(=O)c1cccs1", "growth": "1.76% (active)"},
      {"smiles": "Cc1ccc2[nH]c(=S)n(-c3ccc(F)cc3)c(=O)c2c1", "growth": "106% (inactive)"},
      {"smiles": "CCOC(=O)C1=C(Nc2ccccc2)C(=O)OC12C(=O)Nc1ccccc12", "note": "(centres undefined)", "growth": "102% (inactive)"},
      {"smiles": "CC12CCC3(CCC(=O)NCCCNc4ccnc5cc(Cl)ccc45)[C@@](C)(OO[C@]3(C)O1)O2", "growth": "-23.3% (active)"},
      {"smiles": "CC[C@]12C=CCN3CC[C@@]4(c5ccc(OC)cc5N(C)[C@H]4[C@@](O)(C(=O)OC)[C@@H]1OC(=O)CCCC[P+](C1CCCCC1)(C1CCCCC1)C1CCCCC1)[C@@H]32", "growth": "-84.7% (active)"},
      {"smiles": "CC(=O)Oc1ccccc1C(=O)[Se]C(=NC(C)C)NC(C)C", "growth": "-89.8% (active)"},
      {"smiles": "COCCOCCOCCOc1ccc(-n2cc(CCCN(CCNc3ccnc4cc(Cl)ccc34)C(=O)CCC(=O)O[C@@H]3O[C@@H]4OC5(C)CC[C@H]6[C@H](C)CC[C@@H]([C@H]3C)[C@@]46OO5)nn2)cc1", "growth": "44.8% (inactive)"},
      {"smiles": "C[C@H]1[C@@H](CC(=O)N[C@@H](Cc2coc3ccccc23)B(O)O)O[C@@H]2OC3(C)CC[C@H]4[C@H](C)CC[C@@H]1[C@@]24OO3", "growth": "-16.1% (active)"},
      {"smiles": "COP(=O)(CC(F)(F)C(F)(F)F)OC", "growth": "50.2% (inactive)"},
      {"smiles": "CC12OOC(C)(OO1)C2CCC(=O)NCCNc1ccnc2cc(Cl)ccc12", "note": "(centres undefined)", "growth": "89.2% (inactive)"},
      {"smiles": "CC[C@]12C=CCN3CC[C@@]4(c5ccc(OC)cc5N(C)[C@H]4[C@@](O)(C(=O)OC)[C@@H]1OC(=O)CCC[P+](c1ccc(C)cc1)(c1ccc(C)cc1)c1ccc(C)cc1)[C@@H]32", "growth": "-89.5% (active)"},
      {"smiles": "CC(C)N=C([Se])NC(=O)c1ccccc1", "growth": "-54.5% (active)"},
      {"smiles": "CC[C@]12C=CCN3CC[C@@]4(c5ccc(OC)cc5N(C)[C@H]4[C@@](O)(C(=O)OC)[C@@H]1OC(=O)CCC[P+](C1CCCCC1)(C1CCCCC1)C1CCCCC1)[C@@H]32", "growth": "-85.9% (active)"},
      {"smiles": "CC1=C(COCCOC(=O)c2ccc(S(=O)(=O)F)cc2)C2=C(C)C3(CC3)[C@@](C)(O)C(=O)C2=C1", "growth": "-24.3% (active)"},
      {"smiles": "CC[C@]12C=CCN3CC[C@@]4(c5ccc(OC)cc5N(C)[C@H]4[C@@](O)(C(=O)OC)[C@@H]1OC(=O)CCCC[P+](c1ccc(OC)cc1)(c1ccc(OC)cc1)c1ccc(OC)cc1)[C@@H]32", "growth": "-92% (active)"},
      {"smiles": "CC1=C(CCC=NNC(N)=O)C2=C(C)C3(CC3)[C@@](C)(O)C(=O)C2=C1", "growth": "-34% (active)"},
      {"smiles": "CC[C@@]12CC(C(=O)OC)=C3Nc4cc5c(cc4[C@@]34CCN(C[C@H]3O[C@H]31)[C@@H]24)[C@@H]1[C@H](O5)[C@@H](O)[C@@]2(CC)CC(C(=O)OC)=C3Nc4cc(OC)ccc4[C@@]34CCN1[C@@H]24", "growth": "2.51% (active)"},
      {"smiles": "CCOP(=O)(CC(F)(F)C(F)(F)F)OCC", "growth": "60.2% (inactive)"},
      {"smiles": "CC1=C2C(=C[C@@](C)(COP(=O)(Oc3ccccc3)Oc3ccccc3)[C@@H]2O)C(=O)[C@@](C)(O)C12CC2", "growth": "-75.8% (active)"},
      {"smiles": "CC(=O)Oc1ccccc1C(=O)NC([Se])=NC1CCCCC1", "growth": "-46% (active)"},
      {"smiles": "C[C@H]1[C@H](OC(=O)CCC(=O)N(CCCc2cn(-c3ccc(CN4CCOCC4)cc3)nn2)CCNc2ccnc3cc(Cl)ccc23)O[C@@H]2OC3(C)CC[C@H]4[C@H](C)CC[C@@H]1[C@@]24OO3", "growth": "38% (inactive)"},
      {"smiles": "O=C(/C=C/c1ccc(Cl)cc1)c1nc2ccccc2n1Cc1ccc(F)cc1", "growth": "29% (inactive)"},
      {"smiles": "CC1=C(CCC=O)C2=C(C)C3(CC3)[C@@](C)(O)C(=O)C2=C1", "growth": "-79.5% (active)"},
      {"smiles": "O=C(NC([Se])=NC1CCCCC1)c1ccc2c(c1)OCO2", "growth": "43.6% (inactive)"},
      {"smiles": "C[C@H]1[C@H](OC(=O)CCC(=O)N(CCCc2cn(-c3ccc(C#N)cc3)nn2)CCNc2ccnc3cc(Cl)ccc23)O[C@@H]2OC3(C)CC[C@H]4[C@H](C)CC[C@@H]1[C@@]24OO3", "growth": "44.5% (inactive)"},
      {"smiles": "C[C@H]1[C@@H](Oc2ccc(-c3cn(-c4ccnc5cc(Cl)ccc45)nn3)cc2)O[C@@H]2OC3(C)CC[C@H]4[C@H](C)CC[C@@H]1[C@@]24OO3", "growth": "34.3% (inactive)"},
      {"smiles": "COc1ccc(/C=C/C(=O)c2nc3ccccc3n2Cc2ccc(Br)cc2)cc1", "growth": "65.8% (inactive)"},
      {"smiles": "COC(=O)CCn1c(-c2ccc(-n3cc(-c4ccc(O[C@H]5O[C@@H]6OC7(C)CC[C@H]8[C@H](C)CC[C@@H]([C@H]5C)[C@@]68OO7)cc4)nn3)cc2)nc2ccccc21", "growth": "21.7% (inactive)"},
      {"smiles": "C[C@H]1[C@H](OC(=O)CCC(=O)N(CCCc2cn(-c3ccc([N+](=O)[O-])cc3)nn2)CCNc2ccnc3cc(Cl)ccc23)O[C@@H]2OC3(C)CC[C@H]4[C@H](C)CC[C@@H]1[C@@]24OO3", "growth": "44.9% (inactive)"}
    ]}
  ]
}
